Here are results for 39 compounds from the supplement of paper PMC8387472.

Structures can show the parent of a compound that is named as a salt. ± gives the standard deviation of the averaged measurements.

For the experiment, the system named is mESC LDLR-Dup GFP reporter (SpCas9 MH-deletion repair). Put plainly: fraction of GFP+ cells relative to DMSO control (fold change); higher = more MH-deletion repair to in-frame LDLR (or more editing). As to conditions: 2 µM; 7 days post-transfection.
For `O=C(Nc1ccncc1)c1cc([N+](=O)[O-])ccc1Cl`, the “fraction of GFP+ cells” value was 1.74 ± 0.44.

As to `COc1ccc(S(=O)(=O)NCc2ccc(C(=O)NCCc3ccc(Cl)cn3)cc2)cc1`, the “fraction of GFP+ cells” value was found to be 0.936 ± 0.16.

For `O=C(O)c1cc2cccc([N+](=O)[O-])c2[nH]1`, the “fraction of GFP+ cells” value is 1.04 ± 0.19.

Regarding `CS(=O)(=O)c1ccc(-c2nnc(/C=C/c3nnc(-c4ccc(C#N)cc4)o3)n2-c2ccccc2Cl)nc1`, the “fraction of GFP+ cells” value was 0.816 ± 0.089.

For the compound `COc1cc2ncnc(-n3nc(-c4ccccn4)nc3N)c2cc1OC`, the “fraction of GFP+ cells” value is 0.973 ± 0.34.

As for `C=C1C(=O)O[C@@H]2/C=C(\C)CC/C=C(\C)CC[C@@H]12` [Costunolide], the “fraction of GFP+ cells” value came to 1.22 ± 0.2.

Regarding `Cc1cc([N+](=O)[O-])ccc1NS(=O)(=O)c1cc(Cl)ccc1Cl`, the “fraction of GFP+ cells” value was determined as 1.64 ± 0.13.

`O=C(NCc1cccc(O)c1)Nc1nc(-c2ccncc2)cs1`: the “fraction of GFP+ cells” value was found to be 1.11 ± 0.49.

`Nc1ncnc2c1ncn2[C@@H]1O[C@H](CO)[C@@H](O)[C@@H]1O` [Vidarabine]: the “fraction of GFP+ cells” value turned out to be 1.26 ± 0.36.

Turning to `NC(=O)c1ccccc1` [Benzamide], the “fraction of GFP+ cells” value was 1.01 ± 0.07.

`N#Cc1c(Oc2ccc(F)c(NC(=O)Cc3cccc(C(F)(F)F)c3)c2)ccc2nc(NC(=O)C3CC3)sc12`: the “fraction of GFP+ cells” value turned out to be 0.727 ± 0.25.

Take `O=c1cc(-c2cccc3c2Sc2ccccc2S3)oc(N2CCOCC2)c1`: the “fraction of GFP+ cells” value came to 0.661 ± 0.19.

Consider `O=C(NCc1ccccc1)c1csc(Nc2ccncn2)n1` [Thiazovivin], for which the “fraction of GFP+ cells” value stood at 0.987 ± 0.18.

For `O=c1ccc2cc3ccoc3cc2o1` [Psoralen], the “fraction of GFP+ cells” value is 1.11 ± 0.41.

Regarding `Nc1nc2[nH]cc(CCc3ccc(C(=O)N[C@@H](CCC(=O)O)C(=O)O)cc3)c2c(=O)[nH]1` [Pemetrexed Disodium Hydrate], the “fraction of GFP+ cells” value worked out at 1.69 ± 0.34.

`CC[C@H](CO)Nc1nc(NCc2ccccc2)c2ncn(C(C)C)c2n1` [Roscovitine (Seliciclib,CYC202)]: the “fraction of GFP+ cells” value amounted to 1.06 ± 0.096.

`O=c1[nH]c(=O)n([C@H]2C[C@H](O)[C@@H](CO)O2)cc1C(F)(F)F` [Trifluridine]: the “fraction of GFP+ cells” value is 2.69.

`C[C@]1(c2nc3c(C(N)=O)cccc3[nH]2)CCCN1` [Veliparib (ABT-888)]: the “fraction of GFP+ cells” value amounted to 0.657 ± 0.19.

For the compound `Cc1cn([C@H]2C[C@H](N=[N+]=[N-])[C@@H](CO)O2)c(=O)[nH]c1=O` [Zidovudine], the “fraction of GFP+ cells” value was found to be 1.09 ± 0.18.

On to `O=c1oc2c(O)c(O)cc3c(=O)oc4c(O)c(O)cc1c4c23` [Ellagic acid], for which the “fraction of GFP+ cells” value turned out to be 0.913 ± 0.11.

For the compound `O=C(O)[C@]1(Cc2cccc(Nc3nccs3)n2)CC[C@@H](Oc2cccc(Cl)c2F)CC1`, the “fraction of GFP+ cells” value was found to be 1.82 ± 0.2.

`CCCC(CCC)C(=O)O` [Valproic acid sodium salt (Sodium valproate)]: the “fraction of GFP+ cells” value was 0.849 ± 0.18.

For `NC(=O)c1ccccn1` [Picolinamide], the “fraction of GFP+ cells” value amounted to 1.08 ± 0.046.

For `CCN1/C(=C/C(C)=O)Sc2ccc(OC)cc21`, the “fraction of GFP+ cells” value came out at 0.802 ± 0.095.

For `CC(C(=O)Nc1cccc(/N=C/c2c(O)ccc3ccccc23)c1)c1ccccc1` (centres undefined) [Salermide], the “fraction of GFP+ cells” value came out at 0.987 ± 0.56.

As to `NC(=O)c1ncn([C@@H]2O[C@H](CO)[C@@H](O)[C@H]2O)c1O` [Mizoribine], the “fraction of GFP+ cells” value was found to be 1.05 ± 0.12.

On to `COc1cc(N2CCN(C)CC2)ccc1Nc1nccc(-c2cn(C)c3cnccc23)n1`, for which the “fraction of GFP+ cells” value was 0.577 ± 0.5.

Take `N#Cc1ccc2ncnc(NCCc3ccccc3)c2c1` [Senexin A]: the “fraction of GFP+ cells” value turned out to be 0.863 ± 0.11.

In the case of `COc1cc2c(Nc3ccc(NC(=O)c4ccccc4)cc3)ncnc2cc1OCCCN1CCOCC1`, the “fraction of GFP+ cells” value is 0.59 ± 0.2.

For the compound `Nc1[nH]cnc2ncnc1-2` [Adenine sulfate], the “fraction of GFP+ cells” value stood at 1.1 ± 0.025.

For the compound `CC1(C)CCC2=C(O1)c1ccccc1C(=O)C2=O` [Beta-Lapachone], the “fraction of GFP+ cells” value is 0.973 ± 0.027.

As to `Cc1nc(N(C)C(=O)Cc2ccc(-c3ccccn3)cc2)sc1S(N)(=O)=O` [Pritelivir (BAY 57-1293)], the “fraction of GFP+ cells” value amounted to 1.01 ± 0.22.

With `NC(=O)c1cccnc1` [Nicotinamide (Vitamin B3)], the “fraction of GFP+ cells” value stood at 1.74 ± 0.82.

As for `CC(ONC(=O)c1cc(C(F)(F)F)cc(C(F)(F)F)c1)C(=O)Nc1ccc(Cl)cc1` (centres undefined), the “fraction of GFP+ cells” value was determined as 0.994 ± 0.12.

As for `CCN1CCN(Cc2ccc(Nc3ncc(F)c(-c4cc(F)c5nc(C)n(C(C)C)c5c4)n3)nc2)CC1`, the “fraction of GFP+ cells” value is 0.684 ± 0.039.

For `O=C(O)c1cc(I)ccc1NC(=O)[C@H](Cc1ccccc1)NCc1ccccc1`, the “fraction of GFP+ cells” value was determined as 1.89 ± 0.36.

For the compound `NC(=O)c1cc(F)cc2c1C(=O)N(C1CCN(C3CCC(F)(F)CC3)CC1)C2`, the “fraction of GFP+ cells” value was 0.792 ± 0.12.

As for `Nc1[nH]cnc2ncnc1-2` [Adenine HCl], the “fraction of GFP+ cells” value came out at 1.31 ± 0.32.

Take `O=C(CCCCCCNC(=O)c1cnc(N(c2ccccc2)c2ccccc2Cl)nc1)NO` [Citarinostat (ACY-241)]: the “fraction of GFP+ cells” value came to 0.902 ± 0.074.
